# CYP2C9 inhib: inhibitors of human CYP2C9. CYP2C9 Supersomes, luciferin-H conversion, luminescence. actives 20% (n = 96,000). AID 777. P11712. inhibition, % at 5 µM;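 active means blocking of liver enzyme CYP2C9 beyond about 50% at 5 µM, limit read from the data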
# Mac1 fbg enh: CD11b/CD18-fibrinogen binding enhancement; K562 CD11b/CD18 adhesion to fibrinogen, ATPlite luminescence; P05107+P11215; activation, % at 10 µM; AID 1499; actives 0.07% (n = 93,000);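 active means 10 µM primary screen giving 50% or more activity, confirmed by 40% or more on retest at that dose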
# CD11b adhes inh: inhibitors of human CD11b/CD18 binding to fibrinogen | inhibition, % at 10 µM | actives 0.54% (n = 93,000) | P05107+P11215 | K562 CD11b/CD18 adhesion to fibrinogen, ATPlite luminescence; Mn2+ added to activate the integrin;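 active means primary inhibition of 50% or more at 10 µM, then 40% or more on retest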
# CYP2C9 activ: activators of human CYP2C9; actives 1.4% (n = 96,000); P11712; AID 1024; recombinant CYP2C9, luciferin-H conversion, luminescence; hits give high values; factor 1 = untreated enzyme, 0 = blocked; activation factor at 5 µM;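 active means activation factor of 2 or more for CYP2C9 at a 5 µM dose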;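 further: 0 = sulfaphenazole-blocked wells and 1 = vehicle-only wells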
# CYP2C19 act: activators of human cytochrome P450 2C19; activation factor at 5 µM; AID 1025; P33261; recombinant CYP2C19, luciferin-H EGE luminescence; hits give high values; 0 = fully inhibited enzyme, 1 = untreated enzyme; 96,000 tested, under 10 active;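 active means activation factor of at least 2 at 5 µM in the primary screen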;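 further: 0 = wells with 2.5 mM tranylcypromine and 1 = vehicle-only wells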
# Target sequence (P33261 whole entry, looked up): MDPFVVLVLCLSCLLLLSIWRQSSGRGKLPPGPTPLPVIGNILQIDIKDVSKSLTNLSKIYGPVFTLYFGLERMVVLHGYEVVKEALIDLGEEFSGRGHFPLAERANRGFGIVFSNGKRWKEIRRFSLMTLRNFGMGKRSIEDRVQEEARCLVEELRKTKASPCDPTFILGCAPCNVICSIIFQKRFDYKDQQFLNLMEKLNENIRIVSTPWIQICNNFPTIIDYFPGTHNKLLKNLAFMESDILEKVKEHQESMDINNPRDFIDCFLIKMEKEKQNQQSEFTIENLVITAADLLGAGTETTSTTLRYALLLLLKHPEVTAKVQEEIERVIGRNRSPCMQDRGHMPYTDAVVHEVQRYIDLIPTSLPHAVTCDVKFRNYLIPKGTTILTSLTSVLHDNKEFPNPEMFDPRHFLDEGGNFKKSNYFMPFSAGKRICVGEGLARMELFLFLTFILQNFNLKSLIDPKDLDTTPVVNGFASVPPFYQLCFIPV
# CYP2C19 inh: blocks human cytochrome P450 2C19 | CYP2C19 Supersomes, luciferin-H EGE luminescence, 30 min | AID 778 | actives 21% (n = 96,000) | P33261 | inhibition, % at 5 µM;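 active means CYP2C19 inhibition above a set limit at 5 µM in the primary screen, cut at about 50% in these data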;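 further: plate controls were negative control wells for no effect and 2.5 mM tranylcypromine positive control for full effect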
# * hit, by the source's call; . = not tested or not shown. Only some compounds are listed: those with a hit (about 28% of all), similar ones and a draw of the others.
SMILES,CYP2C9 inhib,Mac1 fbg enh,CD11b adhes inh,CYP2C9 activ,CYP2C19 act,CYP2C19 inh
CCN(CC)S(=O)(=O)c1cc(NC(=O)Cn2cnc3ccccc3c2=O)ccc1C,53.0*,4.7,21.0,0.5,0.6,42.2
CCN(C(=O)c1c(C)cc(=O)oc1C)c1ccc2c(c1)OCO2,-0.2,-2.3,1.0,1,0.8,16.7
COC(=O)C1=C(C)N(C)C(=O)NC1c1cc(Cl)c(O)c(OC)c1 (stereo unspecified),56.1*,-2.6,-24.4,0.4,0.6,36.5
CCc1ccc(NCc2cc3c(C)nn(-c4ccccc4)c3[nH]c2=O)cc1,92.3*,1.6,-7.7,0.1,0.5,49.8
COC(=O)c1cc2ccsc2n1CC(=O)N1CCCc2ccccc21,93.4*,-4.1,5.4,0.1,0.1,94.6*
O=C(NCc1ccc2c(c1)OCO2)c1ccc(CN2CCOCC2)cc1,8.6,-1.8,-1.2,0.9,1,1.9
CCOC(=O)C1NC(=O)CC1c1ccccc1 (stereo unspecified),-1.3,.,.,1,1,-3.1
COc1cc(CNC2CCC(C)C2)cc(OC)c1 (stereo unspecified),-13.1,2.5,1.1,1.1,0.4,61.8*
Nn1c(SCc2nc3ccccc3[nH]2)nnc1-c1ccccc1,-36.0,.,.,1.4,0.9,14.2
CCN(CC)S(=O)(=O)c1ccc(NC(=O)c2ccccc2N(C)S(C)(=O)=O)cc1,61.3*,-3.6,-48.5,0.4,0.9,6.3
CC1CC2(CCCCC2)N2C(=O)C(=O)c3cccc1c32 (stereo unspecified),15.5,.,.,0.8,0.7,34.1
COc1ccc(CCNC(=O)COc2ccc(-c3ccc(C)cc3)cc2)cc1OC,74.5*,-1.4,6.3,0.3,1,3.1
O=C(Nc1ccccc1)N(CCCN1CCOCC1)Cc1cccs1,4.2,0.9,-10.6,1,0.9,13.8
CCCCN(CC)S(=O)(=O)c1ccc(C(=O)Nc2nnc(-c3ccccc3Cl)o2)cc1,68.8*,0.6,-5.2,0.3,0.9,10.6
CC1CCN(C(=O)CSc2nc3c(cnn3-c3ccccc3)c(=O)[nH]2)CC1,37.0,1.9,5.5,0.6,1,3.7
CC1=C(C(=O)Nc2ccccc2)C(c2ccc(C)cc2)N=C(Nc2nc3ccccc3o2)N1 (stereo unspecified),34.6,2.0,6.2,0.7,0.9,11.3
CCOP(=O)(OCC)c1nc(-c2cccc3ccccc23)oc1NCc1ccccc1,37.1,0.4,-68.2,0.6,0.7,29.8
O=C(NC12CC3CC(CC(C3)C1)C2)N1CCC(n2nnc3ccccc32)CC1,6.1,2.1,-15.0,0.9,0.2,78.3*
COc1ccccc1CNC(=O)C1CCN(S(=O)(=O)c2c(C)noc2C)CC1,-99.1,-1.9,1.8,2*,1,-0.2
Cc1ccccc1Cn1cc(NC(=O)CSc2nc3c(c(C(F)(F)F)n2)CCc2ccccc2-3)cn1,80.7*,.,.,0.2,0.7,29.5
COc1cc(OC)cc(C(=O)NCc2nc(-c3ccccc3)no2)c1,61.0*,3.0,2.4,0.4,0.3,73.3*
COc1cccc(C(=O)N(Cc2cc3cc(C)ccc3[nH]c2=O)CC2CCCO2)c1 (stereo unspecified),13.3,4.2,11.6,0.9,0.9,6.0
COC(=O)c1sc(NC(=O)COc2ccc(C)cc2)nc1C,59.5*,-2.4,-3.2,0.4,0.7,34.5
Cn1c(N)c(C(=O)c2ccc(C#N)cc2)c(=O)n(C)c1=O,.,3.6,1.3,.,.,.
COCCn1c(C2CCCCC2)nc2sc3ccccc3c(=O)c2c1=O,76.7*,13.5,-15.1,0.2,0.4,61.4*
SMILES,CYP2C9 inhib,Mac1 fbg enh,CD11b adhes inh,CYP2C9 activ,CYP2C19 act,CYP2C19 inh
O=C(Nc1ccc(Cl)cc1)Nc1nnc(CSCc2ccc(Cl)cc2)s1,.,31.5,46.1,.,.,.
Cc1ccccc1N1C(=O)c2cccc3c(N(C)CCO)ccc(c23)C1=O,14.6,-2.4,-0.8,0.9,0.5,50.0*
Cc1c(Cl)cccc1NC(=O)c1ccc(-n2ccnc2)nc1,98.5*,2.7,17.9,0,0,99.1*
COc1ccc(C2CC(=O)c3c(C)nc(N4CCN(Cc5ccccc5)CC4)nc3C2)cc1OC (stereo unspecified),99.7*,-8.1,89.2,0,0.1,91.0*
CCOc1ccc2ncc(S(=O)(=O)c3ccc(C)cc3)c(N3CCC4(CC3)OCCO4)c2c1,.,4.5,8.1,.,.,.
CCn1c(=N)n(CC(=O)C23CC4CC(CC(C4)C2)C3)c2ccccc21,0.4,-0.8,-18.1,1,0.9,9.4
Cc1cccc(NC(=O)CSc2nnc([C@@H](N)Cc3ccccc3)o2)c1C,9.4,0.6,-4.1,0.9,0.3,69.9*
CCOc1ccc(NS(=O)(=O)c2ccc(NC(=S)NC(=O)CC(C)C)cc2)cc1,99.4*,6.5,18.2,0,0.1,89.7*
CCOC(=O)C1=C(C)OC(N)=C(C#N)C1c1ccc(OC)c(CSc2ccccn2)c1 (stereo unspecified),.,1.8,27.6,.,.,.
COC(=O)C1=C(C(=O)OC)SC(=C2C(=S)C(C)(C)N(C(=O)C(C)C)c3ccccc32)S1,94.7*,-0.4,13.2,0.1,0.6,40.4
Cn1c(SCC(=O)NC2CCCC2)nc2cccnc21,-5.9,2.1,-7.9,1.1,0.6,38.2
O=C(CSc1ncn[nH]1)Nc1c(Br)cc([N+](=O)[O-])cc1Br,.,-2.1,4.6,.,.,.
COc1ccc(/C=C2/C(=O)N(CC3CCCO3)C(=S)N2C)c(OC)c1 (stereo unspecified),90.4*,2.4,-5.2,0.1,0.4,63.9*
CN(C)CCNC(=O)Cn1nc(C(F)F)cc1C1CC1,-1.1,0.5,-12.2,1,1,-0.8
Cc1ccc(S(=O)(=O)C2C(=O)N(C)C3(C)CC2c2ccccc2O3)cc1 (stereo unspecified),.,10.1,-7.3,.,.,.
COc1ccc(-n2nnnc2SCC(=O)N2C(C)CCCC2C)c(OC)c1 (stereo unspecified),-86.9,1.1,-13.0,1.9,0.2,75.4*
CCOc1c2c(nc3ccc(Cl)cc13)CCC2,11.4,-3.4,3.2,0.9,1,2.0
CSc1ccc(S(=O)(=O)Nc2ccc(NC(C)=O)cc2)cc1,94.5*,-1.3,7.6,0.1,0,99.9*
Cn1cnnc1Sc1nc2ccccc2nc1NS(=O)(=O)c1ccccc1,96.6*,0.8,-25.8,0,0.9,6.9
Cc1ccc(C(=O)NCc2ccc3c(c2)OCO3)cc1S(=O)(=O)N1CCOCC1,76.0*,0.9,-2.0,0.2,0.3,66.0*
Cc1ccc(-n2c(SCC(=O)Nc3ccc4cn[nH]c4c3)nnc2-c2ccco2)cc1,45.6,-0.6,-1.4,0.5,0.9,9.6
COc1cc(C2CC(=O)c3cnc(N)nc3C2)cc(OC)c1OC (stereo unspecified),-1.5,-3.5,-4.5,1,0.9,7.2
O=C(O)c1cc(-c2ccc(O)cc2)nc2ccccc12,-2.7,-5.9,-6.4,1,1.1,-12.0
CNc1nc(-c2ccc(Cl)cc2)cs1,24.7,1.2,-3.2,0.8,0.4,59.7*
CC(C)CC(c1nnnn1C1CCCCC1)N1CCN(c2ncccn2)CC1 (stereo unspecified),96.1*,-2.6,20.7,0,0.1,87.5*
CN1CCN(S(=O)(=O)c2ccc(=O)[nH]c2)CC1,-2.2,-1.7,-20.8,1,1.1,-7.5
